Screening data: PubChem, National Center for Advancing Translational Sciences (NCATS)
Akt phos inh: Akt phosphorylation inhibition | hit rate 0.32% among 360,000 | activity change, % for hits at 50 µM | Neuro2A IGF-stimulated pAkt S473 HTRF, 20 min; active compounds read low; in the data active means activity change below about -80%; inconclusive means mostly about -51% to -80%; further: on the % scale 0 is the no-effect control and ±100 the full control effect
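Single-point screen (50 µM final compound) in Neuro2A cells stimulated 20 min with 6 nM IGF at 37 deg C. After lysis, Ser473-phosphorylated Akt read by HTRF (ex 330 nm, em 615/665 nm) as the 665/615 ratio.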
DRD3 agonist: activates the human D3 dopamine receptor; hit rate 0.58% among 410,000; AID 652048; D3R DiscoveRx beta-arrestin cells, luminescence, 90 min; P35462; max activation, %; in the data active means max activation above about 30%; further: 0% is about no effect
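Cells at 1500/well, incubated overnight, then treated with pinned compounds (dopamine as control) for 90 min at 37 degrees C. DiscoveRx reagent added for 30 - 60 minutes at room temperature; luminescence read.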
D3 antag: antagonists of human D3 dopamine receptor; hit rate 2.5% among 360,000; P35462; D3R cells, DiscoveRx beta-arrestin luminescence, antagonist mode; active compounds read low; max response, negative = inhibition, %; in the data active means max response below about -50%; inconclusive means no clear call, values can overlap the other calls; further: on the % scale 0 is the no-effect control and ±100 the full control effect
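Cells plated overnight at 1500 cells/well, then exposed to library compounds with dopamine controls for 90 minutes at 37 degrees C. DiscoveRx reagent added for 30–60 minutes at room temperature; luminescence read, quantitative HTS format.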
RGS4 inh: inhibitors of human regulator of G protein signaling 4 | P49798 | Transcreener GDP fluorescence polarization, RGS4-accelerated GTP hydrolysis | Potency, µM (top dose mostly 114 µM), without a hit: at the highest dose activity change, negative = inhibition, most hits filed as inhibitors | hit rate 0.039% among 390,000 | AID 504845; active means well fitted inhibition curve with a large enough effect; inconclusive means small, poorly fitted or top-dose-only effect; inactive means no such curve, though single readings can be large or run the other way; further: potency means the concentration at half of the fitted maximal effect; on the % scale 0 is the no-effect control and ±100 the full control effect; nearly all actives have a fitted effect of over 75% in size
Target sequence (P49798 whole entry, looked up): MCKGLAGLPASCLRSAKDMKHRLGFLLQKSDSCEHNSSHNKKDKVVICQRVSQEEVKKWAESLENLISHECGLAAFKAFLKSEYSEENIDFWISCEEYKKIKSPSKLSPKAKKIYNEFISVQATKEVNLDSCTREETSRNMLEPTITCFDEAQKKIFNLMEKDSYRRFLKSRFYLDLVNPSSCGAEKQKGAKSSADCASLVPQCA
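MLSMR compounds (23 nl, pin-transferred) preincubated 10 min at room temperature with a 500nM (2x) first reagent, then RGS4 at 900nM (2x) plus Transcreener GDP mix added; fluorescence polarization (620/688 nm) read before and after 90 min at 30 °C.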
PI4K2A block: inhibitors of human PI4K2A; hit rate 0.13% among 420,000; purified PI4K2A, ADP-Glo luminescence, 1 h; active compounds read low; activity change, negative = inhibition, % at 76.9 µM; AID 1346378; Q9BTU6; in the data active means activity change below about -50%; inconclusive means mostly about -30% to -49%;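 further: -100% = wells without enzyme as full effect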
Target sequence (Q9BTU6 whole entry, looked up): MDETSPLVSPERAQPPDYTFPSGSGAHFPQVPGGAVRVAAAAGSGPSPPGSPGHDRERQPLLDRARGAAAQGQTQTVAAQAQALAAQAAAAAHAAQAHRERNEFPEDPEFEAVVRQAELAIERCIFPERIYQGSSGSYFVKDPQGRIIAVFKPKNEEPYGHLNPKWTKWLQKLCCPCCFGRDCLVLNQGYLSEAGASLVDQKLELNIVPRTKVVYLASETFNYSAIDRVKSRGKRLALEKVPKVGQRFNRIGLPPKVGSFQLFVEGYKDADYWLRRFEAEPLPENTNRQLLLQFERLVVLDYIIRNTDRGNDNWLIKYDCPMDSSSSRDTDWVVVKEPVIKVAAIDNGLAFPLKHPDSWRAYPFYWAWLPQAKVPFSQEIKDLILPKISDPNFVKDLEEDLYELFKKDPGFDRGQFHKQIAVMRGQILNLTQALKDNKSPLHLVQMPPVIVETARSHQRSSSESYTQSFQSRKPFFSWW
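In this quantitative HTS, ADP production by PI4K2A was quantified luminescently after 1 h at ambient temperature; 100 microM adenosine served as plate-quality control.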
LDHA inh: LDHA (human) enzyme inhibition. hit rate 0.15% among 480,000. P00338. activity change, % (values are at about 110 or 230 µM). purified LDHA, NADH/diaphorase-resazurin fluorescence; active compounds read low; in the data active means activity change below about -30%; inconclusive means mostly about -25% to -30%;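 further: plate controls were DMSO wells for no effect and wells without enzyme for full effect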
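Remaining NADH was detected by diaphorase (0.133 mg/mL) converting 37 µM resazurin to fluorescent resorufin, read at 0 and 20 minutes. The preceding 5-minute room-temperature reaction used 2 nM LDHA, 0.2 mM sodium pyruvate and 0.06 mM NADH at pH 7.4.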
Numbers without * were called inactive; i = inactive; ? = inconclusive; · = no result shown; ! = not confirmed by another sample; [ ] = dose if it differs, or a comment. In the library only some 2.8% were active in any assay of this set; here they are far more common.

SMILES	Akt phos inh	DRD3 agonist	D3 antag	RGS4 inh	PI4K2A block	LDHA inh
CCCC(c1nnnn1Cc1cccs1)N1CCN(C)CC1 (stereo not drawn)	i	-12.0	-6.7	-15.5%	-4.3	-1.8
CCc1ccccc1N(CC(=O)NCc1ccco1)C(=O)c1snc(C(N)=O)c1N	i	-8.9	-54.9*	-26.2%	-12.5	-1.7
COc1ccc(CN2CCN(Cc3ccncc3)CC2)cc1OC	·	·	·	·	·	5.4
O=C(NC1CCN(C(=O)c2ccc3ccccc3n2)CC1)c1ccccc1	·	·	·	·	·	0.2
O=C(COc1ccccc1)NCC(=O)N/N=C/c1ccc(Cl)cc1	i	-1.0	-7.3	23.6%	-3.9	-4.8
COc1ccc2cc(C(=O)NCC3CCC3)c(C)nc2c1	·	·	·	·	·	-24.4
O=C(C(=Cc1ccccc1)CN1CCCCC1)c1ccccc1	i	-23.1	-91.4*	-35.3%	15.5	-1.2
CC(=O)NC1CCN(CC(=O)Nc2cccc([N+](=O)[O-])c2)CC1	i	2.6	1.7	12.6%	-0.9	-0.6
OC(Cn1cnnc1)c1ccccc1 (stereo not drawn)	i	-5.1	-6.8	-4.0%	-1.6	-37.4*
COc1cc(CNc2ccc(O)cc2)cc(Br)c1OCc1ccccc1F	i	5.8	4.4	?	-51.3*	32.2
Nc1nc2n(n1)C(c1cccs1)CC(c1ccc(F)cc1)N2 (stereo not drawn)	i	1.5	-13.4	33.7%	2.4	-13.6
FC(F)(F)c1cnc(Sc2nnc(C3CC3)n2C2CC2)c(Cl)c1	·	·	·	·	·	-1.0
CN(C)S(=O)(=O)c1cccc(C(=O)Nc2ccc(Cl)cn2)c1	i	-10.0	-77.3*	-0.4%	-0.4	2.8
Cc1cc(Cl)cc(Br)c1OCCNCC(C)O (stereo not drawn)	i	-13.5	-70.8*	-13.4%	1.7	-1.1
Cc1ccn(C(=O)c2cc3c(C)nn(-c4ccccc4)c3s2)n1	i	1.2	-51.7*	16.3%	2.9	-5.0
COc1cccc(/C=N/NC(=O)c2cc(-c3cccn3C)n[nH]2)c1	i	-7.5	-50.5*	-20.5%	-4.2	-0.1
COC(=O)C1=C(C(=O)OC)SC2(S1)C(C(=O)OC)=C(C(=O)OC)SC1=C2c2cc(C)cc(C)c2NC1(C)C	i	-6.3	-77.9*	-13.4%	-11.2	0.3
COc1cc2[nH]c(=S)n(C3CC3)c(=O)c2cc1OC	i	-12.0	-58.5*	?	0.6	-1.5
O=C1CCc2c(Cl)cc(Cl)c(O)c21	·	·	·	·	·	7.0
O=C(C[n+]1ccc(Cl)c2ccc(Cl)cc21)c1ccc(F)cc1	·	·	·	·	·	-1.9
CC(=O)OC1C2CCC1C([N+]1(C)CCCCC1)CC2 (stereo not drawn)	i	0.2	10.4	-28.5%	-5.9	-33.9*
O=C(O)c1ccc2nccnc2c1	·	·	·	·	·	30.3
CC(=O)c1ccc(N2CCN(S(=O)(=O)c3cc4[nH]c(=O)c(=O)[nH]c4cc3C)CC2)cc1	i	5.8	19.0	-10.1%	-0.6	-30.3*!
CC(C)C(NS(C)(=O)=O)C(=O)NCc1cc(F)cc(F)c1 (stereo not drawn)	·	·	·	·	·	-5.7
CCCOC(=O)c1cc(NC(=O)c2cccc(C)c2OC)ccc1N1CCOCC1	·	·	·	·	·	0.0
SMILES	Akt phos inh	DRD3 agonist	D3 antag	RGS4 inh	PI4K2A block	LDHA inh
Cc1nc(Nc2ccc(NC(=O)c3cccs3)cc2)cc(N2CCOCC2)n1	·	·	·	·	·	5.6
COc1cccc(/C=C/C(=O)c2ccc(NS(=O)(=O)c3ccc(C)cc3)cc2)c1	i	-8.6	-53.9*	3.2%	11.2	-6.7
O=c1/c(=C\c2cccnc2)sc2nc3ccccc3n12	i	20.9	-16.3	?	2.6	3.6
CN(Cc1ccccc1)S(=O)(=O)c1ccc(NC(=O)CN2CCN(c3ccccc3O)CC2)cc1	·	·	·	·	·	8.6
Cc1ccc(NC(=O)c2ccc(C(C)(C)C)cc2)c(C(=O)c2ccccc2)c1	·	·	·	·	·	0.2
Cn1nccc1C(=O)Nc1sc2c(c1C#N)CCCC2	i	0.6	-17.1	-10.5%	-10.1	-0.7
CC1(C)CN=C(N(C(=O)Nc2ccccc2)c2ccccc2F)S1	i	30.9*	7.6	-17.6%	4.2	-2.9
Cc1nc2ccc3nc(NC(=O)c4ccc(S(=O)(=O)N5CCOCC5)cc4)sc3c2s1	-100.3%*	0.7	12.5	18.3%	1.8	6.5
C=CCN1CCN(C(c2ccccc2)c2nnnn2CCC(C)C)CC1 (stereo not drawn)	i	-9.9	-82.2*	-89.7%[11.4 µM]	-4.8	-0.1
O=C(Cn1ccc2c(Cl)cccc21)Nc1ccc2c(c1)OCO2	·	·	·	·	·	5.9
OCCCN1CCN(CCCOc2ccccc2-c2ccccc2)CC1	i	-19.1	?	5.0%	0.1	-2.3
O=C(c1cccs1)N1CCc2c([nH]c3ccccc23)C1c1ccccn1 (stereo not drawn)	i	-12.3	?	26.3%	0.7	0.4
N#Cc1c(Nc2ccccc2)[n+]([O-])c2ccc(Cl)cc2[n+]1[O-]	i	-23.3	-54.6*	?	-9.3	20.3
Cc1ccc(-c2c(C)n3c4c(=O)n(C)c(=O)n(C)c4nc3n2CCCO)cc1	·	37.0*	·	5.9%	-5.3	0.5
Cc1nc(-c2ccccc2O)n(S(=O)(=O)N(C)C)n1	i	30.6*	13.1	-20.6%	0.1	-0.8
COc1ccccc1N1CCN(CCS(=O)(=O)c2cc(Cl)ccc2Cl)CC1	i	-9.5	-93.1*	·	8.7	0.2
O=C1CCCC2=C1C(c1ccc(Br)cc1)c1c([nH]c(=S)[nH]c1=O)N2 (stereo not drawn)	i	2.6	-80.4*	?	-7.5	-12.8
CCCCn1c(NC(=O)c2ccccc2)c(C#N)c2nc3ccccc3nc21	i	12.8	47.0	-48.4%	-2.3	14.7
CCCCc1c(C)[nH]n(-c2nc(C)c(C(=O)Nc3ccccc3)s2)c1=O	·	·	·	·	·	-3.3
COc1ccccc1N1CCN(CCCNc2c(C)c(=O)n(C)c(=O)n2C)CC1	i	0.0	-56.5*	9.1%[56.9 µM]	-2.2	3.9
O=C(CSc1nnc(-c2ccco2)o1)NC(=O)C1COc2ccccc2O1 (stereo not drawn)	i	3.3	-55.3*	30.8%	7.4	0.1
